The text below walks through data of PubChem BioAssay (NCATS).

Several values for one entry are separate records, joined by “and”; a condition that tells them apart may be missing. Equal entries are not always repeated. Inconclusive results are not listed. Activity calls are given as the source filed them. Unless noted, calls follow the shape of the dose curve; as a rule, active = well fitted curve in the direction sought with a large enough effect; inconclusive = small, poorly fitted or top-dose-only effect, or another doubt; inactive = no such curve, though single readings can be large; an effect the other way counts as inactive or inconclusive.

Experiment [1] is described as follows: qHTS Assay for Lipid Storage Modulators (AID 1519; calls by dose curve). Conditions: Drosophila S3 cells, BODIPY lipid droplet/cell ratio, laser cytometry, cells loaded with oleic acid. In short, it runs like this:
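Cells seeded at 5,000 per well were treated with compounds over a concentration series and loaded with oleic acid (400 uM, as added). Lipid droplet fluorescence (488 nm excitation, 500-530 nm channel) was read by laser-scanning cytometry and normalized to 20 uM Triacsin C.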

The target in experiment [2] is Ubiquitin carboxyl-terminal hydrolase 1 (Homo sapiens) (UniProt O94782). The experiment is described as follows: Inhibitors of USP1/UAF1: Pilot qHTS (AID 504865).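 Also: rhodamine fluorescence freed from ubiquitin-rhodamine substrate followed over time; top concentration of the series differs between compounds; % is scaled to controls: 0 for no effect and ±100 for the full control effect; nearly all actives have a fitted effect of over 35% in size.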 In outline: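 Kinetic fluorescence assay: 1nM USP1/UAF1, 15 min compound preincubation, then 150nM Ub-Rho; 480/540 nm.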
Experiment [3] has as its target Cytochrome P450 3A4 (Homo sapiens) (UniProt P08684). Briefly: qHTS Assay for Inhibitors and Substrates of Cytochrome P450 3A4 (AID 884). Also: nearly all actives have a fitted effect of over 50% in size. Also: potency is read from the fitted curve at half-maximal effect. In short, it runs like this: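 Luminescent readout of luciferin produced by CYP3A4 (20 nM) dealkylation of Luciferin-PPXE, 25 uM (its KM). NADPH-driven reaction ran 60 min at RT after 10 min compound preincubation; data scaled to 57 uM ketoconazole as 100% inhibition.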

Experiment [4] has the same target. Briefly: qHTS Assay for Activators of Cytochrome P450 3A4 (AID 885). Also: nearly all actives have a fitted effect of over 65% in size. In short, it runs like this:
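Using 20nM recombinant human CYP3A4 in potassium phosphate (200mM), substrate Luciferin-PPXE at 25uM, luminescent luciferin detection followed a 60-min RT NADPH reaction; data scaled to 57 uM ketoconazole.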

The nature of experiment [5]: Confirmation and Secondary Assay for Modulators of Hemoglobin Beta Chain Splicing at IVS2 705 locus (AID 930).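 Also: HeLa cells stably expressing the EGFP-705 splicing reporter; % of control where 0% means no effect.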 In short, it runs like this: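 Assay measures total GFP intensity per well in HeLa EGFP-705 cells after 2 days with compound; mis-splicing normally truncates EGFP, so fluorescence indicates corrected splicing.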
Experiment [6] can be described thus: Primary qHTS for small molecule stabilizers of the endoplasmic reticulum resident proteome: Secreted ER Calcium Modulated Protein (SERCaMP) assay (AID 1508630). Also: % is scaled to controls: 0 for no effect and ±100 for the full control effect. In short, it runs like this: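 The SH-SY5Y reporter protocol was run at 3 concentrations up to 38.3 uM (primary) or 11 concentrations (follow-up): 16 h compound, 100 nM thapsigargin for 4 h, then extracellular luciferase luminescence.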

The nature of experiment [7]: AP1 Signaling Pathway (AID 357; active = well fitted curve in either direction with a large enough effect, not every such curve was filed as active;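 also: ME-180 reporter cells stimulated with EGF at its EC50 level; % is scaled to controls: 0 for no effect and ±100 for the full control effect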). In outline:
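Read-out was the 460nm/530nm emission ratio (excitation 405nm) after CCF4 loading for 2.5 hours at room temperature. Cells carried an AP-1-driven beta-lactamase reporter, were stimulated with EC50 EGF plus compound for 5 hours, and AC50 values came from titrations.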

Experiment [8] deals with Cytochrome P450 1A2 (Homo sapiens) (UniProt P05177). Briefly: p450-cyp1a2 (AID 410; calls by dose curve; also: potency is read from the fitted curve at half-maximal effect). In short, it runs like this:
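O-Demethylation of luciferin 6' methyl ether by human CYP1A2 is monitored as luciferase luminescence. Substrate sits at Km (100uM); enzyme is 20nM. Values are scaled to 57 uM furafylline as maximal inhibition.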

Experiment [9] can be described thus: Stat Signaling Pathway (AID 446; active = well fitted curve in either direction with a large enough effect, not every such curve was filed as active;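 also: ME-180 cervical cancer cells given 40 pM IL-6 alongside compound; SIE-controlled beta-lactamase reporter measured as 460/530 nm FRET emission ratio; % is scaled to controls: 0 for no effect and ±100 for the full control effect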). In outline: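 Overnight-plated ME-180 cells bearing a STAT Inducible Element beta-lactamase reporter; 5 h co-exposure to compound and 40 pM IL-6; values normalized to 300 pM IL-6 and 125 nM JAK inhibitor controls.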
For experiment [10], the target named is Glucocorticoid receptor (Homo sapiens) (UniProt P04150). Briefly: GR-EFC Redistribution (AID 451; calls by dose curve; also: potency is read from the fitted curve at half-maximal effect). Conditions: CHO-K1 GR-EFC translocation, beta-gal luminescence, 2 h. In short, it runs like this: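 CHO-K1 cells stably expressing nuclear-localized β-gal enzyme acceptor and GR fused C-terminally to the enzyme donor fragment; ligand-driven nuclear translocation restores β-gal by complementation. Compounds titrated up to 46 uM final, 2 h at 37 °C; luminescence read.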

For experiment [11], the target named is Mitogen-activated protein kinase 10 (Mus musculus) (UniProt Q61831). The experiment is described as follows: JNK3 AlphaScreen Assay (AID 530; active = well fitted curve in either direction with a large enough effect, not every such curve was filed as active;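 also: kinase came from lysate of stimulated human HepG2 cells; signal reports phosphorylation of biotinylated GST-cJun 1-79 at Ser73 with 10 µM ATP; % is scaled to controls: 0 for no effect and ±100 for the full control effect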). In short, it runs like this:
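Phosphorylation of biotinylated GST-cJun(1-79) at Ser73 is measured by AlphaScreen proximity luminescence. Enzyme is JNK3 in HepG2 lysates activated with interleukin-1beta and tumor necrosis factor alpha; ATP is 10 uM final.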

Experiment [12] concerns the target 3',5'-cyclic-AMP phosphodiesterase 4B (Homo sapiens) (UniProt Q07343). Briefly: qHTS Assay for Inhibitors of PDE-IV (AID 607; active = well fitted activation curve with a large enough effect in the main read-out, with a control signal flat, not every such curve was filed as active; also: % of control where 0% means no effect). In outline:
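Live HEK293 cells with a modified cyclic nucleotide-gated (CNG) channel report intracellular cAMP via membrane-potential dye fluorescence (ex 535/em 590 nm). Endogenous PDE-IV was targeted. Compounds were tested at up to 22.9 uM final; RO 20-1724 100 uM served as control.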

Experiment [13] is described as follows: Confirmation and Secondary Assay for Modulators of Hemoglobin Beta Chain Splicing at IVS2 654 locus (AID 910).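 Also: per-well total GFP intensity by laser scanning cytometry after 2-day treatment; % of control where 0% means no effect.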 In outline:
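HeLa cells stably carrying EGFP interrupted by mutant beta-globin IVS2-654 intron (CMV-driven) were treated with compound for 2 days at 37C; corrected splicing was scored as total peak GFP intensity per well (488 nm excitation, 500-520 nm emission).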

Experiment [14] can be described thus: NFAT Signaling Pathway (AID 444; active = well fitted curve in either direction with a large enough effect, not every such curve was filed as active). Conditions: Jurkat NFAT-bla M1, carbachol, beta-lactamase ratio, 5 h; at 17.2 µM (top of the series). In short, it runs like this:
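Jurkat cells carrying an NFAT-driven β-lactamase reporter and co-transfected muscarinic M1 receptor were treated with compound plus carbachol (1 uM final, an EC50 level) for 5 h at 37 °C. CCF4 loading followed for 1 h at RT; 460/530 nm ratio gave %activity.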

Experiment [15] has as its target Glucocorticoid receptor (Homo sapiens) (UniProt P04150). The experiment is described as follows: GR-GFP Redistribution (AID 450;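 active = compounds whose dose series gives a full or clear partial fitted curve of increased nuclear translocation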; also: potency is read from the fitted curve at half-maximal effect). Conditions: U2OS GR-GFP nuclear translocation, laser cytometry, 2 h.
For experiment [16], the target named is Cytochrome P450 2C9 (Homo sapiens) (UniProt P11712). The experiment is described as follows: qHTS Assay for Inhibitors and Substrates of Cytochrome P450 2C9 (AID 883). Also: % is scaled to controls: 0 for no effect and ±100 for the full control effect; nearly all actives have a fitted effect of over 60% in size. In outline: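 CYP2C9 deoxyluciferin hydroxylation, 37C, 60 min with NADPH regeneration; 10nM enzyme, 100uM Luciferin-H (KM). Glo detection reagent stopped reaction; luminescence normalized to sulphaphenazole (57uM) full inhibition.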

The target in experiment [17] is Cytochrome P450 2D6 (Homo sapiens) (UniProt P10635). Briefly: qHTS Assay for Inhibitors and Substrates of Cytochrome P450 2D6 (AID 891). Also: potency is read from the fitted curve at half-maximal effect; nearly all actives have a fitted effect of over 60% in size. In short, it runs like this:
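Luminescent read-out of luciferin formed by 5 nM human CYP2D6 demethylating 30 uM Luciferin-ME EGE (Km level) over 60 min at room temperature after NADPH regeneration addition. Data normalized to full inhibition by 1.43 uM quinidine.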

[18] abbreviates: measured here: cell count channel max response.
Where [19] appears, read: measured here: lipid channel max response.

Sequence of Glucocorticoid receptor (Homo sapiens) (P04150 whole entry, looked up, the tested form may be a part): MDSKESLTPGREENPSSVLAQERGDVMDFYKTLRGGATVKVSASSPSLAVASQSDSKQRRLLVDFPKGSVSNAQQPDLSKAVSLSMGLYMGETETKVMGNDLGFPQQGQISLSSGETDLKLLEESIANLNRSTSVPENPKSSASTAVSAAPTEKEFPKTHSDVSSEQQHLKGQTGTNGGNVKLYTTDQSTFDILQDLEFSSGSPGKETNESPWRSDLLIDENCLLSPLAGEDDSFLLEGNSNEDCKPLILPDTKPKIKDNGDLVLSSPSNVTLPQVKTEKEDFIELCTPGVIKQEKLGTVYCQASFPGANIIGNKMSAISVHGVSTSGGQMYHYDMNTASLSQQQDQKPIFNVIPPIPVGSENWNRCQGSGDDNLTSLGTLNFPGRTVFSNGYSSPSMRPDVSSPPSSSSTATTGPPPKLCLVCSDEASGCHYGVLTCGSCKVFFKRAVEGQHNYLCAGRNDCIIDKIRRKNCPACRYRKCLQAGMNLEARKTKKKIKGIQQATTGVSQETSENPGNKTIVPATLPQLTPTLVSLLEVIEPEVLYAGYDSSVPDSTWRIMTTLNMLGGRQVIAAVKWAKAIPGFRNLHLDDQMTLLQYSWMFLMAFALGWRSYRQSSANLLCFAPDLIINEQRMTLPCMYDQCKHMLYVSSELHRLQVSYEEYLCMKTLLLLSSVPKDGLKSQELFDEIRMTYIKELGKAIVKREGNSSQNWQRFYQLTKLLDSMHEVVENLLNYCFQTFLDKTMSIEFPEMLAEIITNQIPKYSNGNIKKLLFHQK
Sequence of Cytochrome P450 1A2 (Homo sapiens) (P05177 whole entry, looked up): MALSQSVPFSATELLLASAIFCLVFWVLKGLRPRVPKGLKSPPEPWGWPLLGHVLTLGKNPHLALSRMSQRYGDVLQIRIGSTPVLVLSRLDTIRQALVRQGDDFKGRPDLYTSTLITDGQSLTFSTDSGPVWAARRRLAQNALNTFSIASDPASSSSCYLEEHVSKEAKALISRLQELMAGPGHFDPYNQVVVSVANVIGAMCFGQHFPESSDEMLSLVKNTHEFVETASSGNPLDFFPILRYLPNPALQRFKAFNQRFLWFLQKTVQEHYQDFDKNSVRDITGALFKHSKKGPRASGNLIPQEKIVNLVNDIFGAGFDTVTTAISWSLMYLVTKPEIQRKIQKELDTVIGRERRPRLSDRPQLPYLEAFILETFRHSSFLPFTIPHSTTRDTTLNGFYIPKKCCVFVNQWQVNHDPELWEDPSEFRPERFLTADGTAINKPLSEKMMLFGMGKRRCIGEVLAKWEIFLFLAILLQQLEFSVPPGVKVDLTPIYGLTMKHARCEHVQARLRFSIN
Sequence of Cytochrome P450 3A4 (Homo sapiens) (P08684 whole entry, looked up): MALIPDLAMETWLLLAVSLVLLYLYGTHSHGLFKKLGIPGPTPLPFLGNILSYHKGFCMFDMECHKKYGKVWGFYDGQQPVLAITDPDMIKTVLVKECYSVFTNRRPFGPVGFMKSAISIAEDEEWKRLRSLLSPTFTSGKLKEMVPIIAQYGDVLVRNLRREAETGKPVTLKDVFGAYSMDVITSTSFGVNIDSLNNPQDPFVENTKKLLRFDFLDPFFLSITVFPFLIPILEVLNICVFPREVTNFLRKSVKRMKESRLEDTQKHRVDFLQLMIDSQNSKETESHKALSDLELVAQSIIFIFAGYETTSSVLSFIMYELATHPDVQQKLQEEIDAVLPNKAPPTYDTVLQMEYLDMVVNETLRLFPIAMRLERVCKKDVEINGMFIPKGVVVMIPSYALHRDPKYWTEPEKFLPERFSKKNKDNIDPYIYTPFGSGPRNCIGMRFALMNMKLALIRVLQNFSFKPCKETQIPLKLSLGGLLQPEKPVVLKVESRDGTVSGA
Sequence of Ubiquitin carboxyl-terminal hydrolase 1 (Homo sapiens) (O94782 whole entry, looked up): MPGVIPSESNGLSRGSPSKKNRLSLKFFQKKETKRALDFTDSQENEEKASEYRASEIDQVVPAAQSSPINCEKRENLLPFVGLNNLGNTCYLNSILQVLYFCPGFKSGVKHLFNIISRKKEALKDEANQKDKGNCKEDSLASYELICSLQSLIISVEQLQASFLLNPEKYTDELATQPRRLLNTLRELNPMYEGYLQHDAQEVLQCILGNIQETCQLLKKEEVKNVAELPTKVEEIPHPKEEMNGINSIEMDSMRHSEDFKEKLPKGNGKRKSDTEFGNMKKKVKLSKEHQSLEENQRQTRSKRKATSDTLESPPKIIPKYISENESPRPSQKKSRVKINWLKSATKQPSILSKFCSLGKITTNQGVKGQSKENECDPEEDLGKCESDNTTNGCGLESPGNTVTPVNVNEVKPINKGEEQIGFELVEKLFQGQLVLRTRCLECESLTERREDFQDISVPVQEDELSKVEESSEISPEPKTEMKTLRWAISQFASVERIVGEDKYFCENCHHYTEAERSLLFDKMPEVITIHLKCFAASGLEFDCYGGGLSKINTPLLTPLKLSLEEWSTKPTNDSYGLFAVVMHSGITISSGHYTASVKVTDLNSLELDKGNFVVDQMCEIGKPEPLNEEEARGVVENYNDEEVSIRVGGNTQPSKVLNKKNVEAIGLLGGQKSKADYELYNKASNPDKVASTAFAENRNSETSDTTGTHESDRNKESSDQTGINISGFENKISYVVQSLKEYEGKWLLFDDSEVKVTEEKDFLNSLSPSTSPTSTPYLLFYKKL
Sequence of 3',5'-cyclic-AMP phosphodiesterase 4B (Homo sapiens) (Q07343 whole entry, looked up): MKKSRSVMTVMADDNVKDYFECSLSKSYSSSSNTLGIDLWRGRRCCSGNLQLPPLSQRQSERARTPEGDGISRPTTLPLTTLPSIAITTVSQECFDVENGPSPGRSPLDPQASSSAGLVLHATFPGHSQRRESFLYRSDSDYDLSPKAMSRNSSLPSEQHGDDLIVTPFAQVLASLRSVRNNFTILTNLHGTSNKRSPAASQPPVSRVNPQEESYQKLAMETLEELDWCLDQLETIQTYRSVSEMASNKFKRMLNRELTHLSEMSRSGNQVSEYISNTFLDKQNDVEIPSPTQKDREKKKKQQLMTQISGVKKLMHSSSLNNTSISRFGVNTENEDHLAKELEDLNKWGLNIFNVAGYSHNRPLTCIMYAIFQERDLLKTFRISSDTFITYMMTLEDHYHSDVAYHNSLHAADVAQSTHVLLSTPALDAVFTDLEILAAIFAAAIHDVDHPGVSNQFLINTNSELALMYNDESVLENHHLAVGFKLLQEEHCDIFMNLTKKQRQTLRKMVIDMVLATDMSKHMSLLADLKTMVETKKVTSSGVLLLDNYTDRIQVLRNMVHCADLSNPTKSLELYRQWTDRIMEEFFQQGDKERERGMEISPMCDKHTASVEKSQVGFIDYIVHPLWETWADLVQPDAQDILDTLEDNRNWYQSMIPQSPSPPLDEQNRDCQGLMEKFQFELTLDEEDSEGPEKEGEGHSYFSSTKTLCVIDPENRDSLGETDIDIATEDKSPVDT
Sequence of Cytochrome P450 2D6 (Homo sapiens) (P10635 whole entry, looked up): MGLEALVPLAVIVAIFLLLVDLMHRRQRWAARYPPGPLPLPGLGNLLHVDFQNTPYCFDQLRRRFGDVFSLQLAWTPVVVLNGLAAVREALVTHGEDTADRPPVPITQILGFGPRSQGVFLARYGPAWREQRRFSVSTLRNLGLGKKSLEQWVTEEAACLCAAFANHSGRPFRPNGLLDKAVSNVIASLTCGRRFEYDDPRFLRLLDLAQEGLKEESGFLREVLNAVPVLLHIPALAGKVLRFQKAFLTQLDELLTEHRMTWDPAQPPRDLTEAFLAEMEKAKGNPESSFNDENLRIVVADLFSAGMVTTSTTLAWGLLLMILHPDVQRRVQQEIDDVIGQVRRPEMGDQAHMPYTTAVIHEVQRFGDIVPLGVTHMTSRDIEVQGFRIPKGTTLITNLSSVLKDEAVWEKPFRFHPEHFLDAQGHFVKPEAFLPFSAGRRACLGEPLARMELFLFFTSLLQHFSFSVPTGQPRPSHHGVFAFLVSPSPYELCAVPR
Sequence of Cytochrome P450 2C9 (Homo sapiens) (P11712 whole entry, looked up): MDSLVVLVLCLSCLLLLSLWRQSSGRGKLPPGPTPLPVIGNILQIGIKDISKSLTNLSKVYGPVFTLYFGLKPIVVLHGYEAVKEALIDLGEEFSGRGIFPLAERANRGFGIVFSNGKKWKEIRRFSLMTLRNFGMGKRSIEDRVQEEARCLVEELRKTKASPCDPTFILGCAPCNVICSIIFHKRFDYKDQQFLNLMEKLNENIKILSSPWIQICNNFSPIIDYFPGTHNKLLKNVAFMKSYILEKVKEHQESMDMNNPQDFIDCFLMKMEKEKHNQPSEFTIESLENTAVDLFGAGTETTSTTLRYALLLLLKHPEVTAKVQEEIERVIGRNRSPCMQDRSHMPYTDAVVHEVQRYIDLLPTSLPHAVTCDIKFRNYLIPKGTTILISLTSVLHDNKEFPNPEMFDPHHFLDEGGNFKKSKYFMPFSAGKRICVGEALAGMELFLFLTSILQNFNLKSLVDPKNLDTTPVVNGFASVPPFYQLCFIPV

Consider `C[C@]12CC[C@H](O)CC1=CCC1C2CC[C@]2(C)C(=O)CC[C@@H]12` (stereo partly drawn), for which the activity change, negative = inhibition in experiment [1] (at 57.5 µM (top of the series)) is 0.778% (inactive). Further, the max response in experiment [1] (setting [18]) was -17.2%; in experiment [1] (setting [19]), -14.9%. Besides, in experiment [2], the Potency result is “inactive”.
Regarding `COc1cc2occc2c2oc(=O)ccc12`, in [3], the Potency was 12.6 µM (active). In addition, the Potency result in experiment [4] and in experiment [5] was “inactive” throughout. Besides, in experiment [6], the result was inactive.
Consider `O=C(Oc1ccccc1)N1CCC[C@@]2(CCN(Cc3ccccc3)C2)C1`, for which the molecule was called inactive in experiment [7], in experiment [9], in [11] and in [6]. Besides, the Potency is 15.8 µM (active) in experiment [8] and > 46 µM (inactive) in experiment [10]. Besides, the Potency entry in [12] and in experiment [4] was “inactive” each time.
Consider `COc1cc2c(cc1O)CC1c3c(cc(O)c(OC)c3-2)CCN1C` (stereo not drawn), for which the Potency in experiment [3] is 25.1 µM (active). Moreover, the Potency entry in [4], in experiment [13] and in [5] was “inactive” each time. Also, in experiment [1] (at 57.5 µM (top of the series)), the activity change, negative = inhibition was 9.81% (inactive). Also, the max response worked out at 24.1% in experiment [1] (setting [18]) and 38.2% in experiment [1] (setting [19]).
Turning to `COc1ccc2cc1Oc1ccc(cc1)C[C@H]1c3cc(c(OC)cc3CCN1C)Oc1c(OC)c(OC)cc3c1[C@@H](C2)N(C)CC3`, the activity change, negative = inhibition in [1] (at 25.7 µM (top of the series)) is -4.24% (inactive). Further, the max response is -9.67% in experiment [1] (setting [18]) and -10.6% in experiment [1] (setting [19]).
In the case of `CC(C)C[C@H]1C(=O)N2CCCC2[C@]2(O)O[C@](NC(=O)[C@@H]3C=C4c5cccc6[nH]c(Br)c(c56)C[C@H]4N(C)C3)(C(C)C)C(=O)N12` (stereo partly drawn), the activity change, negative = inhibition in experiment [1] (at 57.5 µM (top of the series)) is -0.407% (inactive). Moreover, the results for the max response in [1] (setting [18]) and in experiment [1] (setting [19]) were -32% and -33.2%, respectively.
As to `c1ccc(N=Nc2ccccc2)cc1`, in experiment [11], the molecule was classed as inactive. The Potency entry in [3], in [13], in experiment [5] and in experiment [2] was “inactive” in each case. Besides, the activity change, negative = inhibition in experiment [1] (at 57.5 µM (top of the series)) was -5.75% (inactive). Also, the max response in [1] (setting [18]) is -21.5%; in experiment [1] (setting [19]), -24.4%.
With `CN1C[C@H](C(=O)N[C@@]2(C)O[C@@]3(O)C4CCCN4C(=O)C(Cc4ccccc4)N3C2=O)C[C@H]2c3cccc4[nH]cc(c34)C[C@H]21` (stereo partly drawn), in experiment [1] (at 57.5 µM (top of the series)), the activity change, negative = inhibition was 12.3% (inactive). The max response in experiment [1] (setting [18]) was determined as 8.55%; in [1] (setting [19]), 25.1%.
The corresponding values for `CNCC[C@@H](Oc1ccc(C(F)(F)F)cc1)c1ccccc1` are 1.23% (inactive), -30.3% and -28.9%.
Consider `CC1=NCCc2c1[nH]c1cc(O)ccc21`, for which the Potency is 12.6 µM (active) and 25.1 µM (active) in experiment [8]; > 20.6 µM (inactive) and > 46 µM (inactive) in [15]; > 20.6 µM (inactive) and > 46 µM (inactive) in experiment [10]. Also, the activity change, negative = inhibition in experiment [14] was -14.7% (inactive); in experiment [1] (at 25.7 µM (top of the series)) it was 1.71% (inactive); in experiment [1] (at 57.5 µM (top of the series)), 18.3% (inactive). Also, the result in experiment [9] and in [11] was inactive. For the same molecule, the Potency entry in [16], in [3], in experiment [4], in experiment [13] and in experiment [5] was “inactive” in each case. Besides, the max response is 2% and 2.42% in experiment [1] (setting [18]); 2.85% and 18.5% in [1] (setting [19]).
Take `NC(N)=N/N=C\c1c(Cl)cccc1Cl`: in experiment [1] (at 57.5 µM (top of the series)), the activity change, negative = inhibition is 6.25% (inactive). Moreover, the figures for the max response in experiment [1] (setting [18]) and in [1] (setting [19]) were 12.3% and 22.6%, respectively.
The corresponding values for `CC(CCC(=O)O)C1CCC2C3C(=O)CC4CC(=O)CC[C@@]4(C)C3CC(=O)[C@]12C` (stereo partly drawn) are 1.06% (inactive), 16% and 21.9%.
Take `CCCN(C/C=C\I)[C@@H]1CCc2ccc(O)cc2C1`: the results for the Potency in experiment [15], in [10] and in experiment [17] were > 46 µM (inactive), > 46 µM (inactive) and 0.0158 µM (active), respectively. Further, the result in experiment [6] was inactive.
Turning to `CN1C2CC(OC(=O)C(CO)c3ccccc3)C[C@@H]1[C@H]1OC21` (stereo partly drawn), the activity change, negative = inhibition in [1] (at 57.5 µM (top of the series)) was 7.13% (inactive). Besides, the values for the max response in experiment [1] (setting [18]) and in experiment [1] (setting [19]) were 12.9% and 25.6%, respectively.
As for `O=C(Nc1ccccc1)N1CCCC2(CCN(C(=O)Oc3ccccc3)CC2)C1`, the molecule was called inactive in experiment [7], in [9] and in experiment [6]. Moreover, the Potency in experiment [8] is 25.1 µM (active); in [10], > 46 µM (inactive). For the same molecule, the Potency result in experiment [12] and in experiment [4] was “inactive” in each case.
